Laboratory results from PubChem BioAssay.
Where “and” joins values, the source holds several entries; their conditions need not be identical. Equal values may be shown once. Calls of active or inactive are those of the source. Unless noted, no rule for the calls is given here.

Experiments:
[1] = liver-stage malaria parasite growth inhibition, primary screen, cell-based, HepG2, luciferase luminescence, HepG2 viability (AID 624349; in the data active = parasite load remaining mostly below about 12%, no sharp cut-off; inactive = mostly above about 10%;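 also: 100% = mean of DMSO negative control wells on the same plate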); conditions: P. berghei liver stage in HepG2, luciferase luminescence, concentration not given here; parasite load remaining: stronger effect = lower value; viability: measured here: HepG2 viability without parasites
[2] = Cy5 fluorescence interference with SSB-bound oligo, artefact control for HCV NS3 helicase inhibitor project, biochemical, NIH Clinical Collection, E. coli SSB (AID 743268)
[3] = system: Hepatitis C virus NS3 helicase; test: HCV NS3 helicase inhibitors, primary screen, biochemical, fluorescence polarization, NIH Clinical Collection (AID 743270); conditions: NS3 helicase binding to Cy5-dT15 DNA, stronger effect = higher value, concentration not given here
[4] = target: Single-stranded DNA-binding protein (Escherichia coli (strain K12)) (UniProt P0AGE0); test: E. coli SSB displacement from DNA, counter-screen for HCV NS3 helicase inhibitor project, biochemical, fluorescence polarization, NIH Clinical Collection (AID 743271; in the data active = inhibition above about 28%); conditions: stronger effect = higher value, concentration not given here
[5] = fluorescence interference in NS3h assay format, artefact control for HCV NS3 helicase inhibitor project, biochemical, NIH Clinical Collection (AID 743272); conditions: fluorescence interference counterscreen, stronger effect = lower value;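 also: HCV NS3 helicase with a Cy5 labelled single stranded DNA probe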
[6] = system: Neuropilin-2 / VEGF-C interaction (human); test: inhibitors of NRP2–VEGF-C binding, biochemical, microplate binding format, z-score (AID 743281); conditions: microplate NRP2/VEGF-C binding assay; stronger effect = lower value
[7] = stimulators of nuclear beta-catenin in C2C12, primary screen, imaging, WNT3A-conditioned medium, mouse C2C12, NPC library (AID 1117326; in the data active = nuclear beta-catenin stimulation mostly above about 4.2%, no sharp cut-off; inactive = mostly below about 10%); conditions: stronger effect = higher value

SMILES | parasite load remaining [1] | viability [1] | fluorescence ratio [2] | inhibition [3] | inhibition [4] | fluorescence ratio [5] | outcome [6] | nuclear beta-catenin stimulation ([7]; at 10 µM) | nuclear beta-catenin stimulation ([7]; stimulation, at 2 µM) [%] | z-score [6]
CN1CCN(c2c(F)cc3c(=O)c(C(=O)O)cn4c3c2SCC4)CC1 | 99.2% (inactive) and 24.3% (inactive) | 91.2% and 66% | 1.04 (inactive) | -4.36% (inactive) | -3.18% (inactive) | 0.99 (inactive) | inactive | 1.2% (inactive) | -0.2 | –
CCN1CCN(c2cc3c(cc2F)c(=O)c(C(=O)O)cn3C2CC2)CC1 | 29.1% (inactive) and 34.1% (inactive) and 1.73% (inactive) | 97.4% and 66.5% and 68.5% | 1 (inactive) | 0.66% (inactive) | 0.39% (inactive) | 0.97 (inactive) | – | 0.9% (inactive) | 0.3 | -0.441 (inactive)
CCc1c2c(nc3ccc(OC(=O)N4CCC(N5CCCCC5)CC4)cc13)-c1cc3c(c(=O)n1C2)COC(=O)[C@]3(O)CC | 136% (inactive) and 106% (inactive) | 95.2% and 90.6% | – | – | – | – | – | 11.6% (inactive) | 1.5 | -0.00941 (inactive)
Cc1nc2ccc(CN(C)c3ccc(C(=O)N[C@@H](CCC(=O)O)C(=O)O)s3)cc2c(=O)[nH]1 | 12.1% (inactive) | 89.6% | 0.88 (inactive) | -4.59% (inactive) | 17.7% (inactive) | 0.88 (inactive) | inactive | 61.4% (active) | 62.4 | –
Cn1c(NCCN(CCO)CCCc2ccc([N+](=O)[O-])cc2)cc(=O)n(C)c1=O | 109% (inactive) and 18.9% (inactive) | 77.5% and 73.5% | 0.99 (inactive) | 0.4% (inactive) | 1.44% (inactive) | 0.97 (inactive) | – | 0.1% (inactive) | 0.3 | 0.0586 (inactive)
COC(=O)C1=C(C)NC(C)=C(C(=O)OC(C)C)C1c1cccc2nonc12 (configuration not stated) | 105% (inactive) and 85.6% (inactive) | 74.3% and 66.7% | 1.01 (inactive) | 6.73% (inactive) | 4.52% (inactive) | 0.98 (inactive) | – | 28.6% (inactive) | 0.3 | -2.69 (inactive)
O=C1[C@H]2CCCC[C@H]2C(=O)N1CCCCN1CCN(c2nsc3ccccc23)CC1 | 42.7% (inactive) | 60.1% | 1 (inactive) | 0.4% (inactive) | -2.41% (inactive) | 0.96 (inactive) | – | 10.9% (inactive) | 1 | -0.553 (inactive)
O=C(O)/C=C/c1ccc(Cn2ccnc2)cc1 | 92.2% (inactive) and 85.3% (inactive) and 50.2% (inactive) | 79.5% and 65.9% and 102% | 1.05 (inactive) | -2.77% (inactive) | -3.95% (inactive) | 0.97 (inactive) | – | -2.1% (inactive) | 1.2 | -0.108 (inactive)
Nc1c2c(nc3c1CCC3)CCCC2 | 74.2% (inactive) | 68.8% | 0.99 (inactive) | 2.77% (inactive) | 1.44% (inactive) | 0.9 (inactive) | – | 0.3% (inactive) | 0.3 | -0.236 (inactive)
CC(C)(O)c1ccccc1CC[C@@H](SCC1(CC(=O)O)CC1)c1cccc(/C=C/c2ccc3ccc(Cl)cc3n2)c1 | 105% (inactive) and 55% (inactive) | 73.6% and 151% | 0.98 (inactive) | 6.73% (inactive) | 4.52% (inactive) | 1.03 (inactive) | – | 9.7% (inactive) | -0.2 | -0.15 (inactive)
CN(CCOc1ccc(NS(C)(=O)=O)cc1)CCc1ccc(NS(C)(=O)=O)cc1 | 94% (inactive) and 61.2% (inactive) | 70% and 214% | – | – | – | – | – | -0.7% (inactive) | 1.6 | -1.11 (inactive)
Cc1ccc(NC(=O)c2ccc(CN3CCN(C)CC3)cc2)cc1Nc1nccc(-c2cccnc2)n1 | 17.1% (inactive) and 60.3% (inactive) | 65.9% and 227% | – | – | – | – | – | 7.1% (inactive) | -0.1 | -0.734 (inactive)
CC(C)[C@H](N)C(=O)OCCOCn1cnc2c(=O)[nH]c(N)nc21 | 172% (inactive) and 103% (inactive) and 32.5% (inactive) | 88% and 76.1% and 74% | 1.06 (inactive) | -4.36% (inactive) | -4.72% (inactive) | 1.03 (inactive) | inactive | 0.1% (inactive) | 2.1 | –
CN1CCC(=C2c3ccccc3CCc3sccc32)CC1 | 28.2% (inactive) and 50.3% (inactive) and 34.4% (inactive) | 70.7% and 95.5% and 65.5% | 0.99 (inactive) | -1.98% (inactive) | -0.87% (inactive) | 0.94 (inactive) | – | -0.8% (inactive) | -1.1 | 1.11 (inactive)
O=C1CCc2ccc(OCCCCN3CCN(c4cccc(Cl)c4Cl)CC3)cc2N1 | 37.5% (inactive) and 20.9% (inactive) and 45.9% (inactive) | 98.8% and 60.3% and 100% | 1 (inactive) | 1.98% (inactive) | 4.52% (inactive) | 1.02 (inactive) | – | 2.8% (inactive) | 0.4 | 1.76 (inactive)
O=C(NCCO[N+](=O)[O-])c1cccnc1 | 31.4% (inactive) and 90.9% (inactive) and 44.6% (inactive) | 48.5% and 74.2% and 98.5% | 1.04 (inactive) | 1.19% (inactive) | 0.67% (inactive) | 1.02 (inactive) | – | -0.4% (inactive) | -0.5 | -0.101 (inactive)
